From PubChem
PLC-beta3 inh = inhibitors of human phospholipase C beta3. Purified PLC-beta3, fluorogenic substrate, fluorescence. inhibition, % at 12.2 µM. AID 720704. Q01970. actives 0.18% (n = 370,000); in the data active means inhibition above about 11%;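 further: 0% = median of compound wells on plate and 100% = full blocker control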
HIF activator = HIF pathway transcriptional activation; U2OS HRE-luciferase reporter, luminescence; normalized: DMSO 0%, desferrioxamine 100%; activation, % at 7.5 µM (by protocol); actives 0.32% (n = 300,000);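 active means mean activation of at least 10% of the iron chelator positive control signal, with at least half of replicates also reaching 10%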
PLCg1 inh = PLC-gamma1 (human) inhibition, primary screen | inhibition, % at 12.2 µM | purified PLC-gamma1, fluorogenic substrate, fluorescence | actives 0.84% (n = 370,000); in the data active means inhibition above about 9.5%
Yeast superoxide = lowers age-related superoxide in aged yeast cells | AID 2690 | superoxide response (% of plate mean), % at 10 µM | actives 0.18% (n = 330,000) | S. cerevisiae aged cells, superoxide DHE fluorescence; hits give low values;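 active means superoxide response under a set limit, about three screen SD below normal, cut at about 65% in these data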;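 further: yeast aged for seven days with compound at 30 °C before DHE staining; 100% = average MFI of all compound-treated wells on the plate with controls excluded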
HGIII-sPLA2 inh = Blocks human group III sPLA2 activity; Q9NZ20; QFRET BODIPY PC-A2 liposome hydrolysis, fluorescence; inhibition, % at 12.2 µM; actives 0.56% (n = 370,000); AID 743126;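 active means inhibition above mean plus 3 SD of compounds lying within the high and low control bounds, cut at about 19% in these data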;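 further: 0% = median of test compound wells and 100% = no enzyme DMSO wells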
Target sequence (Q9NZ20 whole entry, looked up): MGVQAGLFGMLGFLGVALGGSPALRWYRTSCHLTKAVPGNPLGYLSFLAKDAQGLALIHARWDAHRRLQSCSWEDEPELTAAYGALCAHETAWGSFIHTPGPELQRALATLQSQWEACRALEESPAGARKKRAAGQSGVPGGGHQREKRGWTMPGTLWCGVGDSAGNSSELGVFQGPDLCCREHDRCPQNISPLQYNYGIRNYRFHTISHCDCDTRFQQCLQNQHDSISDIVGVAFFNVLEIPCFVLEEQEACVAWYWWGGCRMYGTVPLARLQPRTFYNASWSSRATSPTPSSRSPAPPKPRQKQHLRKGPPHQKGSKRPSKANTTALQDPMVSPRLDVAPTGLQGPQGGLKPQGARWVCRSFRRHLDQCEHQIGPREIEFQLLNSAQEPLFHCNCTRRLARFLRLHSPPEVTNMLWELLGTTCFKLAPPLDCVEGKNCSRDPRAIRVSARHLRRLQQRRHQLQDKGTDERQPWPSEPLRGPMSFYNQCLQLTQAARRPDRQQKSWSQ
AHR act = activators of human aryl hydrocarbon receptor; P35869; AHR-responsive luciferase reporter cells, luminescence; activation, % at 5 µM; actives 2.5% (n = 320,000); in the data active means activation above about 47%;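 further: 0% = vehicle wells and 100% = reference agonist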
AHR act confirm = human AHR activation, confirmation; shares compounds with AHR act; human cells, AHR-responsive luciferase reporter, luminescence; activation, % at 9 µM; actives 87% (n = 2,300); in the data active means activation above about 49%;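 further: HepG2 hepatoma cells carrying a DRE-driven firefly luciferase reporter; 0% = vehicle wells and 100% = reference agonist wells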
PXR act counter = PXR activation, counter-screen for AHR activators. shares compounds with AHR act. cell-based PXR reporter, luciferase luminescence. activation, % at 11.6 µM. actives 88% (n = 2,300). AID 434939; in the data active means activation above about 11%;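 further: human hepatoma DPX-2 cells expressing full-length human PXR; 0% = DMSO and 100% = reference agonist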
Starred values were filed as active, the others as inactive; i = inactive; x = no result given. Hits are enriched below; roughly 3.9% of the tested compounds scored in any of these assays.

SMILES	PLC-beta3 inh	HIF activator	PLCg1 inh	Yeast superoxide	HGIII-sPLA2 inh	AHR act	AHR act confirm	PXR act counter
Cc1c(=O)n(OCc2ccccc2)c2ccccc2[n+]1[O-]	-19	0	-18	91	3	177*	201*	47*
O=C(Nc1ccc(F)cc1F)c1csc(-c2cccs2)n1	0	3	0	95	-2	29	x	x
O=C(CN(c1ccc(F)cc1)S(=O)(=O)c1ccc2c(c1)OCCO2)Nc1ccc2c(c1)OCO2	-1	-4	0	77	-18	101*	52*	72*
Cc1cc(C)c2c(C)c(C(=O)NCc3ccncc3)oc2c1	-4	0	-2	96	5	83*	73*	24*
O=C(CCCCCCN1C(=O)c2ccccc2C1=O)Nc1nccs1	2	0	2	110	-1	7	x	x
N#Cc1nc(-c2ccc(F)cc2)oc1NCCCn1ccnc1	x	1	x	122	x	106*	97*	30*
Cc1ccc2[nH]c(-c3ccccc3)cc(=O)c2c1	-21	3	-16	109	9	135*	34	57*
Nn1c(SCCOc2ccc(Cl)cc2)nnc1-c1cccnc1	-7	0	-1	103	5	91*	125*	22*
Cc1nc(C)c(-c2csc(Nc3ccc(N)cc3)n2)s1	-12	0	-4	95	-2	127*	22	19*
O=C1NC(=Nc2ccccc2)/C(=C/c2ccco2)S1	-24	0	-22	113	-3	84*	34	20*
O=S(=O)(Nc1ccc(-c2nc3cccnc3s2)cc1)c1cccs1	i	2	-484	116	-8	95*	98*	29*
CCC(=O)NC(=S)Nc1ccc(-c2nc3ccccc3s2)cc1	-1	2	0	103	-4	33	x	x
C[C@H]1COc2cc(Br)ccc2S(=O)(=O)N1Cc1cn(Cc2ccco2)nn1	0	x	-1	x	0	x	x	x
Cc1ccc(NC(=O)c2cccc(C(F)(F)F)c2)cc1NC(=O)c1[nH]cnc1C(N)=O	0	x	-1	103	8	119*	114*	57*
COCCCNc1nc2c(c(=O)n(Cc3ccc(F)cc3)c(=O)n2C)n1C	-3	0	6	91	7	7	x	x
COc1ccc(-c2nc3ncccc3o2)cc1NC(=O)c1cccs1	-6	0	-1	97	8	81*	43	30*
COc1cc2c(cc1NC(=O)c1cc(-c3ccncc3)nc3ccccc13)oc1ccccc12	-7	-2	-3	113	16	83*	71*	13*
C/C(=N/Nc1nc(-c2ccc(Cl)cc2)cs1)c1cccs1	-2	0	1	94	-3	104*	132*	17*
Cc1cccc(C)c1NC(=O)C(C1CC1)n1c(-c2ccc(-c3ccccc3)cc2)nc2ccccc21 (stereo not given)	-32	x	-31	x	-2	x	x	x
COc1ccc(S[C@]2(C(=O)N(C)C)CC(=O)N(S(=O)(=O)c3ccc(F)cc3)[C@@H]2c2ccc(OC)cc2)cc1	-1	x	0	x	2	x	x	x
N/C(=N\OC(=O)c1ccc(Br)o1)c1ccccn1	5	-3	3	110	-4	79*	29	22*
Cc1c(C(=O)N2CCCCC2C)sc2ncnc(N3CCc4ccccc4C3)c12 (stereo not given)	0	0	3	89	-3	5	x	x
Sc1oc(-c2ccccc2)cc1C=Nc1ccccc1	-21	1	-15	124	12	79*	39	20*
Cc1nn(-c2ccc(Cl)cc2)c2[nH]c(=O)c(CNCc3ccc4c(c3)OCO4)cc12	-18	-3	-15	94	-10	88*	83*	36*
O=C(N/N=C/c1ccc([N+](=O)[O-])o1)c1cc(-c2ccc(-c3ccccc3)cc2)nc2ccccc12	-38	0	-30	108	0	128*	43	25*
SMILES	PLC-beta3 inh	HIF activator	PLCg1 inh	Yeast superoxide	HGIII-sPLA2 inh	AHR act	AHR act confirm	PXR act counter
CC(=O)Nc1ccc(S(=O)(=O)Nc2cccc(-n3c(C)nc4ccccc4c3=O)c2)cc1	-7	-2	2	94	9	-3	x	x
CC1(Cc2cccc(C(F)(F)F)c2)C(=O)Nc2ccc(-c3ccc(F)c(Cl)c3)cc21 (stereo not given)	2	x	1	x	-5	x	x	x
CS(=O)(=O)N(Cc1ccc(C(=O)NC2CCCCC2O)cc1)c1ccccc1 (stereo not given)	-1	0	2	99	5	-1	x	x
Cc1cc(=O)oc2cc(OCCc3ccccc3)ccc12	-74	5	-48	99	-10	81*	140*	21*
O=C(Nc1ccccc1C(=O)NCCc1ccccc1)c1ccco1	-1	2	-2	90	-5	110*	102*	42*
CCCCNC(=S)Nc1cccc2cnccc12	-11	3	-11	96	8	89*	61*	13*
Cc1ccnc(SCC(=O)c2ccc(Br)cc2)c1C#N	-25	2	-19	91	-17	125*	125*	93*
CN=C(Nc1ccc(Cl)cc1)c1cccc(C(F)(F)F)c1	4	0	1	98	-3	84*	89*	56*
CN1[C@@H](Cc2ccccc2)COc2cccc(N3CCCC3)c2S1(=O)=O	-1	x	0	x	7	x	x	x
c1ccc(-c2ccc3ccccc3n2)cc1	4	4	5	88	14	12	x	x
Cc1cccc(C)c1OCCCN1CCCC1	-1	0	-1	89	11	2	x	x
O=C(O)c1ccc(/C=N/n2cc(-c3ccccc3)[nH]c2=S)cc1	-44	0	-41	81	6	6	x	x
COc1ccc(NC(=O)/C=C/c2cc(Br)ccc2OC)cc1	-2	1	-2	103	-16	28	x	x
COC(=O)[C@]12C[C@H](CC(=O)NCc3cccc(C(F)(F)F)c3)C(=O)N(Cc3cccc4ccccc34)C1=C[C@H](C(C)(C)C)O[C@@H]2C	6	x	2	x	-9	x	x	x
CC1CCC(NC(=O)c2cc3c(s2)CS(=O)(=O)C3)CC1 (stereo not given)	-1	x	0	x	0	x	x	x
Cc1cccc(C)c1NC(=O)C1(C)CCC(=O)N1C1CC1 (stereo not given)	5	x	-1	x	8	x	x	x
COc1cc(CN(C)CCc2ccccn2)cc(OC)c1OC	3	0	0	85	8	-5	x	x
O=C(Nc1ccc(Br)cc1)c1cccc(N2C(=O)C3CCCCC3C2=O)c1 (stereo not given)	-3	0	-2	93	3	114*	19	18*
CCCN=CC1=C(O)CC(c2ccccc2)CC1=O (stereo not given)	2	-1	-2	93	4	0	x	x
NNc1nc2ccc(Cl)cc2s1	-9	2	-7	98	1	115*	106*	22*
